This passage reports binding signal results from paper PMC10726135, “HNF4α isoforms regulate the circadian balance between carbohydrate and lipid metabolism in the liver”.

In all, about 18,000 sequences were measured (“log2 normalized intensity”: median about 0.39, highest 2% from about 6.6 on). The full list was thinned out, with the highest values kept by preference.

This experiment addresses T1, HNF4alpha2 (COS-7 nuclear extract) (Homo sapiens, UniProt P41235 1-474).
T1 sequence: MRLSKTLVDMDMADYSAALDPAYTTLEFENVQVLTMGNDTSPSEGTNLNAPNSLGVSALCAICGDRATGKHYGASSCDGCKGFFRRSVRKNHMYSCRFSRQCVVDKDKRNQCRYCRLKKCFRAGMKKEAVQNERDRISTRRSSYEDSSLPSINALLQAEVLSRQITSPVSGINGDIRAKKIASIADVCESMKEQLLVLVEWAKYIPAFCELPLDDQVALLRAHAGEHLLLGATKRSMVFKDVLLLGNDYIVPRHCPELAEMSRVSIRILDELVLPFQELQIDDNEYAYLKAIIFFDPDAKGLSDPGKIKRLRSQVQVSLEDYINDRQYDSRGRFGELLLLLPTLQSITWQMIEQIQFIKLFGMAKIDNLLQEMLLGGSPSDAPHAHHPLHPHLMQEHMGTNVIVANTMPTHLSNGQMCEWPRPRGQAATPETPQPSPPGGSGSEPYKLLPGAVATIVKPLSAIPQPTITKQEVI
Description: protein-binding microarray; COS-7 nuclear extract on double-stranded Agilent 4x180k PBM; binding buffer, salt, pH and temperature not given in the material; high values mean tight binding. As to conditions: chain copies: 2; label: 3' end of strand 1 on the slide; dsDNA, one strand shown. The method in brief:
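Nuclear extracts of COS-7 cells transiently transfected with a human HNF4α isoform were applied to a custom Agilent SurePrint G3 4x180k array bearing ~44,000 double-stranded ~60-nt test sequences, each in quadruplicate. The bound protein was imaged on an Agilent G2565CA scanner at 2-µm resolution. Binding signal is the normalized, background-corrected gProcessedSignal from Agilent software.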
In the case of “ACCCTGAATGTGTGCTGGCCTGGTTCCTTCGCCTAGGGAGATTAGAGTATCGGTCGA”, the binding signal was found to be 0.887 log2 normalized intensity.

Take “CTGACCTCAAGTGACCTTTGACCTCTGGCCGCCTAGGGAGATTAGAGTATCGGTCGA”: the binding signal was found to be 11 log2 normalized intensity. Then “AGGGATTGTTTAGGTACAAAGTCCATTGGAGCCTAGGGAGATTAGAGTATCGGTCGA”, with 7.7 log2 normalized intensity; and “TCAGAAACAGGAATTCAAAGGTGCAAAGGTGCCTAGGGAGATTAGAGTATCGGTCGA”, with 2.06 log2 normalized intensity; and “GGATAATGTGCCCTTTGTACCTGGGGCAAAGCCTAGGGAGATTAGAGTATCGGTCGA”, with 5.03 log2 normalized intensity.

In the case of “CAATCCTGGAGAAGGAGCACCAATGACCTTGCCTAGGGAGATTAGAGTATCGGTCGA”, the binding signal worked out at 3.47 log2 normalized intensity. Then “AAAATATGGACTTTGGAATTAAGAAAAGCTGCCTAGGGAGATTAGAGTATCGGTCGA”, with 5.25 log2 normalized intensity; and “TGTCTTCTGACCTTTGGCAATATCTCCCAGGCCTAGGGAGATTAGAGTATCGGTCGA”, with 3.48 log2 normalized intensity. With “ACGTTCACGTCTCAAGCTTCAGGAGTCCACGCCTAGGGAGATTAGAGTATCGGTCGA” the figure was 2.07 log2 normalized intensity. Then “TCTGACCTCTTTCAAGCCTGAACAAACATGGCCTAGGGAGATTAGAGTATCGGTCGA”, with 0.93 log2 normalized intensity; and “TCCTCTCAAAGTCCACCCGGCCAGCAGATGGCCTAGGGAGATTAGAGTATCGGTCGA”, with 2.46 log2 normalized intensity. Turning to “TGGCCTGGGAACTTAGCGATTTGGAACCCAGCCTAGGGAGATTAGAGTATCGGTCGA”, the binding signal came out at 0.829 log2 normalized intensity. Then “ATGTTGGGCAACTACCTCAAAGTTTTGTTAGCCTAGGGAGATTAGAGTATCGGTCGA”, with 0.0615 log2 normalized intensity. Then “TTTTAAAATAGATAAGTCCCTAAGAGGAATGCCTAGGGAGATTAGAGTATCGGTCGA”, with -0.74 log2 normalized intensity.

“TTATCATGTGGTATTAACATGTAAATATGAGCCTAGGGAGATTAGAGTATCGGTCGA”: the binding signal is 1.69 log2 normalized intensity.

As for “CTCTGATCCTAGTCTTTGCCCCACTGCAAGGCCTAGGGAGATTAGAGTATCGGTCGA”, the binding signal was 2.95 log2 normalized intensity. With “CTTATCTTTGACCTTACCAGCCCACTCTTAGCCTAGGGAGATTAGAGTATCGGTCGA” the figure was 1.9 log2 normalized intensity. With “CACATTGCAGTATGCCCCCCCACCCCACACGCCTAGGGAGATTAGAGTATCGGTCGA” the figure was 6.96 log2 normalized intensity; with “TTAATAGAAGAAAGCCCTTTTTGGAATGTGGCCTAGGGAGATTAGAGTATCGGTCGA”, 0.655 log2 normalized intensity. Then “TAGGTTTGTGAGTCCAAAGGTCAGCCGGGGGCCTAGGGAGATTAGAGTATCGGTCGA”, with 7.74 log2 normalized intensity; and “TGGTGCTATCTTTGCTCACTGTAACCTTTGGCCTAGGGAGATTAGAGTATCGGTCGA”, with 3.78 log2 normalized intensity. As for “CTCCCAAGGTATCCTCCTAGAGTCCAAGGTGCCTAGGGAGATTAGAGTATCGGTCGA”, the binding signal worked out at 2.68 log2 normalized intensity.

As for “ATTGACAAAGACCAGTGCTCTTTCTTCTCTGCCTAGGGAGATTAGAGTATCGGTCGA”, the binding signal came out at -0.734 log2 normalized intensity. With “AAGTGTGGTCAAGGGTCAGTTTCTGAGAGTGCCTAGGGAGATTAGAGTATCGGTCGA” the figure was 3.65 log2 normalized intensity.

Consider “CCTGAGAGGCCAGTTTGACCTTTGCATTCTGCCTAGGGAGATTAGAGTATCGGTCGA”, for which the binding signal was found to be 7.56 log2 normalized intensity. In the case of “CATGTGGGTCCAAAGAACATTGCATTCCTTGCCTAGGGAGATTAGAGTATCGGTCGA”, the binding signal was found to be 1.55 log2 normalized intensity. Regarding “TGAATTCTGCAGCAGATGGCCAGCCTTTGGGCCTAGGGAGATTAGAGTATCGGTCGA”, the binding signal was -0.936 log2 normalized intensity. Then “AAGAGATAAAAGAGAAGATAATGGATTGGGGCCTAGGGAGATTAGAGTATCGGTCGA”, with -0.492 log2 normalized intensity. “GCTGCCGCAGATCCCCGCTCCCCTCCCCCAGCCTAGGGAGATTAGAGTATCGGTCGA”: the binding signal is 6.45 log2 normalized intensity. With “TTTTCCTTGGCTGTGCTGCCCTTTGCCCTTGCCTAGGGAGATTAGAGTATCGGTCGA” the figure was 7.6 log2 normalized intensity.

Turning to “CTTACTCTCTCCCTCCTCCTTTTTTTCCCCGCCTAGGGAGATTAGAGTATCGGTCGA”, the binding signal came to 2.98 log2 normalized intensity.

Consider “AGCAGATGGCCAGCCTTTGGACTTTGAACTGCCTAGGGAGATTAGAGTATCGGTCGA”, for which the binding signal was determined as 10.7 log2 normalized intensity. With “TCATTCCCCTAGTATATTGGCTTGGCTGTGGCCTAGGGAGATTAGAGTATCGGTCGA” the figure was 2.58 log2 normalized intensity; with “TTCTGATCTTTGACCTCTCCAGGGTCCTTGGCCTAGGGAGATTAGAGTATCGGTCGA”, 4.73 log2 normalized intensity; with “AGTGCGATGATCATGGCTCACTGCACCTTGGCCTAGGGAGATTAGAGTATCGGTCGA”, 0.629 log2 normalized intensity. On to “GGCCAGGTGGGCTGCTCCCAGTGCCCTTTGGCCTAGGGAGATTAGAGTATCGGTCGA”, for which the binding signal was 3.73 log2 normalized intensity. “AGGGACTTTGATCTTCTTACCCCTTTGCTGGCCTAGGGAGATTAGAGTATCGGTCGA”: the binding signal was found to be 2.86 log2 normalized intensity. With “GTCTAATTGTGCTGAGAGAGTCCTTGTTTGGCCTAGGGAGATTAGAGTATCGGTCGA”, the binding signal worked out at 1.63 log2 normalized intensity. For the sequence “GGCCCAGAGCACAACCTTTGGCCGTGCATGGCCTAGGGAGATTAGAGTATCGGTCGA”, the binding signal is 2.45 log2 normalized intensity. “ACCGGCAGAGAGAAGCCACTGCGACCTTTGGCCTAGGGAGATTAGAGTATCGGTCGA”: the binding signal came to 4.92 log2 normalized intensity. With “GGGGACCTTTGGCCTTTACCTGTTACTTATGCCTAGGGAGATTAGAGTATCGGTCGA” the figure was 3.57 log2 normalized intensity; with “GGGCTGAGGATGAGGACTTTGGTCTTATTAGCCTAGGGAGATTAGAGTATCGGTCGA”, 3.74 log2 normalized intensity; with “ATGGTGGCCATTCTGATTTGATAAGATGTGGCCTAGGGAGATTAGAGTATCGGTCGA”, 0.774 log2 normalized intensity.
